CYP2C9 activ: CYP2C9 (human) activation; activation factor at 5 µM; hit rate 1.4% among 96,000; recombinant CYP2C9, luciferin-H conversion, luminescence; hits give high values; factor 1 = untreated enzyme, 0 = blocked; AID 1024;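 active means activation factor of 2 or more for CYP2C9 at a 5 µM dose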;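 further: 0 = sulfaphenazole-blocked wells and 1 = vehicle-only wells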
CD11b adhes inh: blocks human CD11b/CD18 adhesion to fibrinogen. hit rate 0.54% among 93,000. inhibition, % at 10 µM. K562 CD11b/CD18 adhesion to fibrinogen, ATPlite luminescence; Mn2+ added to activate the integrin. AID 1497;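 active means primary inhibition of 50% or more at 10 µM, then 40% or more on retest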
CYP2C9 inh: inhibitors of human CYP2C9. P11712. CYP2C9 Supersomes, luciferin-H conversion, luminescence. inhibition, % at 5 µM. hit rate 20% among 96,000;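 active means blocking of liver enzyme CYP2C9 beyond about 50% at 5 µM, limit read from the data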
CYP2C19 activ: activators of human cytochrome P450 2C19; P33261; recombinant CYP2C19, luciferin-H EGE luminescence; hits give high values; 0 = fully inhibited enzyme, 1 = untreated enzyme; activation factor at 5 µM; 96,000 tested, under 10 active; AID 1025;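 active means activation factor of at least 2 at 5 µM in the primary screen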;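 further: 0 = wells with 2.5 mM tranylcypromine and 1 = vehicle-only wells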
Target sequence (P33261 whole entry, looked up): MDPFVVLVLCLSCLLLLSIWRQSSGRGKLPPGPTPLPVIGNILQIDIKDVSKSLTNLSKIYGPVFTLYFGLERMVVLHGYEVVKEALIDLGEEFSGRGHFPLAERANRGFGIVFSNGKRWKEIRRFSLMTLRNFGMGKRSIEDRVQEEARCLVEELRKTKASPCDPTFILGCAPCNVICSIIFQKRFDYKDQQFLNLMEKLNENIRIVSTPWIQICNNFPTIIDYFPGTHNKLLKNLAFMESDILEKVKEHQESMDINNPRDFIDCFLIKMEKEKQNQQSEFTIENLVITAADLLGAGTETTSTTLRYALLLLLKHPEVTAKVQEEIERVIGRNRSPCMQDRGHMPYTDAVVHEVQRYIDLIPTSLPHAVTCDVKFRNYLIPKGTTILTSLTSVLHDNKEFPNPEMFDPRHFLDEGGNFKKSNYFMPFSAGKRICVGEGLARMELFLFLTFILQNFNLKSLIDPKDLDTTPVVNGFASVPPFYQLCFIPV
CYP2C19 inh: blocks human cytochrome P450 2C19. CYP2C19 Supersomes, luciferin-H EGE luminescence, 30 min. inhibition, % at 5 µM. hit rate 21% among 96,000. AID 778;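 active means CYP2C19 inhibition above a set limit at 5 µM in the primary screen, cut at about 50% in these data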;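 further: plate controls were negative control wells for no effect and 2.5 mM tranylcypromine positive control for full effect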
CD11b adhes enh: increases human CD11b/CD18 adhesion to fibrinogen | P05107+P11215 | K562 CD11b/CD18 adhesion to fibrinogen, ATPlite luminescence | activation, % at 10 µM | hit rate 0.07% among 93,000 | AID 1499;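 active means 10 µM primary screen giving 50% or more activity, confirmed by 40% or more on retest at that dose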
* hit, by the source's call. Sampled rows, rich in hits. Any-hit rate of the full collection: about 28%.

`CSc1nc2sc3c(c2c2nnnn12)CCC3` gave CYP2C9 activ 0.9, CD11b adhes inh 10, CYP2C9 inh 11, CYP2C19 activ 0.4, CYP2C19 inh 62* and CD11b adhes enh 3.
Screening CC(=O)OC(C(=O)NCc1ccco1)c1ccncc1 (stereo not given) returned CYP2C9 activ 0.4, CD11b adhes inh -9, CYP2C9 inh 55*, CYP2C19 activ 0.7, CYP2C19 inh 31 and CD11b adhes enh 1.
COc1ccc(NC(=O)Cc2c(C)n(C(=O)c3ccc(Cl)cc3)c3ccc(OC)cc23)cc1 was read as CD11b adhes inh 0 and CD11b adhes enh 1.
For COc1ccc(CNC(=O)C2CCC(CNS(=O)(=O)c3cccc4nsnc34)CC2)cc1 (stereo not given) the results were CYP2C9 activ 1, CD11b adhes inh -3, CYP2C9 inh 2, CYP2C19 activ 1, CYP2C19 inh 0 and CD11b adhes enh 2.
CCOC(=O)CN1C(=O)COc2ccc(Cl)cc21 was read as CYP2C9 activ 1, CD11b adhes inh -9, CYP2C9 inh 1, CYP2C19 activ 0.9, CYP2C19 inh 6 and CD11b adhes enh 0.
Screening Cc1cccc(C(=O)NCCN(C)C)c1 returned CYP2C9 activ 1, CD11b adhes inh -18, CYP2C9 inh 2, CYP2C19 activ 1, CYP2C19 inh -1 and CD11b adhes enh -2.
`COc1ccc(NC(=O)CSc2ccc3c4c(cccc24)C(=O)c2ccccc2-3)cc1` gave CYP2C9 activ 0.2, CYP2C9 inh 84*, CYP2C19 activ 0.7 and CYP2C19 inh 28.
`COc1cccc(NC(=O)Cn2nnc(C(=O)Nc3ccccc3)c2N)c1` gave CYP2C9 activ 0.8, CD11b adhes inh 1, CYP2C9 inh 22, CYP2C19 activ 1, CYP2C19 inh 5 and CD11b adhes enh -4.
`O=C(CN1CCC(n2nnc3cc(F)ccc32)CC1)NC1CCCCC1` gave CYP2C9 activ 0.4, CD11b adhes inh -26, CYP2C9 inh 60*, CYP2C19 activ 0.4, CYP2C19 inh 58* and CD11b adhes enh -4.
For O=C(Cn1cc2c(n1)CCCC2)Nc1ccccc1Cl the results were CYP2C9 activ 0.8, CD11b adhes inh -1, CYP2C9 inh 19, CYP2C19 activ 0.9, CYP2C19 inh 12 and CD11b adhes enh 10.
`CCN(CC)S(=O)(=O)c1cccc2c(N(C)C)cccc12` gave CYP2C9 activ 1.3, CD11b adhes inh 8, CYP2C9 inh -34, CYP2C19 activ 0.4, CYP2C19 inh 57* and CD11b adhes enh 16.
COc1ccc(C2N(C(=O)c3ccccc3)CCN2C(=O)c2ccccc2)cc1 was read as CYP2C9 activ 0.5, CD11b adhes inh -27, CYP2C9 inh 50, CYP2C19 activ 0.3, CYP2C19 inh 69* and CD11b adhes enh -3.
CC(=O)Nc1ccc(C(=O)CS(=O)(=O)c2ccc(C)cc2)cc1 was read as CYP2C9 activ 0.4, CD11b adhes inh -4, CYP2C9 inh 59*, CYP2C19 activ 0.6, CYP2C19 inh 41 and CD11b adhes enh -1.
For O=C(NCC1CCCO1)c1sc2cc(Cl)ccc2c1Cl (stereo not given) the results were CD11b adhes inh 15 and CD11b adhes enh 5.
`CCOC(=O)C1CCN(C(=O)c2c(-c3c(Cl)cccc3Cl)noc2C)CC1` gave CYP2C9 activ 0.2, CD11b adhes inh -32, CYP2C9 inh 79*, CYP2C19 activ 0.3, CYP2C19 inh 70* and CD11b adhes enh 3.
CC1c2nc3ccccc3n2C(CC(=O)NCc2ccccn2)C(=O)N1Cc1ccccc1 (stereo not given) was read as CYP2C9 activ 0.9, CD11b adhes inh 1, CYP2C9 inh 7, CYP2C19 activ 0.2, CYP2C19 inh 80* and CD11b adhes enh -3.
For O=C(Nc1ncc(Br)s1)C1CCCN1S(=O)(=O)c1cccc2cccnc12 (stereo not given) the results were CYP2C9 activ 0.6, CD11b adhes inh -9, CYP2C9 inh 40, CYP2C19 activ 0.9, CYP2C19 inh 14 and CD11b adhes enh 14.
Screening CC(C)=C(NC(=O)c1ccccc1)C(=O)NCCCC(=O)O returned CYP2C9 activ 1.1, CD11b adhes inh 2, CYP2C9 inh -12, CYP2C19 activ 1.1, CYP2C19 inh -15 and CD11b adhes enh 3.
Screening CCCCn1c(SCC(=O)Nc2cc(C)[nH]n2)nc2ccsc2c1=O returned CYP2C9 activ 0.3, CD11b adhes inh -2, CYP2C9 inh 72*, CYP2C19 activ 0.7, CYP2C19 inh 28 and CD11b adhes enh -4.
`CCCCn1c(SCc2cc(=O)n3ccsc3n2)nc2cc(C(=O)OC)ccc2c1=O` gave CYP2C9 activ 0.9, CD11b adhes inh 6, CYP2C9 inh 12, CYP2C19 activ 1, CYP2C19 inh -3 and CD11b adhes enh -2.
For CCNC(=O)CC1SC(=Nc2ccc(C)cc2)N(CC)C1=O (stereo not given) the results were CYP2C9 activ 0.7, CD11b adhes inh 8, CYP2C9 inh 27, CYP2C19 activ 0.5, CYP2C19 inh 53* and CD11b adhes enh -2.
Screening Cc1cc(C(=O)COC(=O)C2=NNC(=O)CC2)c(C)n1-c1ccccc1 returned CYP2C9 activ 0.7, CD11b adhes inh -4, CYP2C9 inh 32, CYP2C19 activ 0.5, CYP2C19 inh 50* and CD11b adhes enh -1.
`CCOC(=O)N1CCC(NC(=O)c2cccnc2SC)CC1` gave CYP2C9 activ 1.1, CD11b adhes inh -2, CYP2C9 inh -13, CYP2C19 activ 0.8, CYP2C19 inh 18 and CD11b adhes enh -4.
Screening c1csc(Cc2nc3ccccc3[nH]2)c1 returned CYP2C9 activ 1.2, CD11b adhes inh -29, CYP2C9 inh -16, CYP2C19 activ 0.6, CYP2C19 inh 37 and CD11b adhes enh -1.
CCOC(=O)c1cnc(SCC(=O)Nc2cc(OC)ccc2OC)nc1N was read as CYP2C9 activ 0.6, CD11b adhes inh -2, CYP2C9 inh 38, CYP2C19 activ 0.8, CYP2C19 inh 17 and CD11b adhes enh -3.
COc1ccc(-n2c(Cc3cccn3C)nnc2SCC(=O)Nc2ccc(C)c(Cl)c2)cc1 was read as CYP2C9 activ 0.7, CD11b adhes inh 10, CYP2C9 inh 27, CYP2C19 activ 0.9, CYP2C19 inh 12 and CD11b adhes enh 10.
`COc1cc(NC(=O)c2ccc3c(c2)OCO3)ccc1NC(=O)C(C)C` gave CYP2C9 activ 0.6, CD11b adhes inh -4, CYP2C9 inh 44, CYP2C19 activ 0.5, CYP2C19 inh 45 and CD11b adhes enh -2.
CCOc1ccc(NC(=O)CSCc2cnn(-c3ccccc3)c2-n2cccc2)cc1 was read as CYP2C9 activ 0.1, CD11b adhes inh 17, CYP2C9 inh 94*, CYP2C19 activ 0, CYP2C19 inh 98* and CD11b adhes enh 7.

Source: PubChem BioAssay (Sanford-Burnham Center for Chemical Genomics)
